Screening results (PubChem BioAssay)
Sampled rows, rich in hits. Any-hit rate of the full collection: about 3.8%.
MITF TRPM1 HTS = MITF TRPM1 promoter activation in melanoma cells; SK-MEL-5 TRPM1-promoter luciferase, 24 h; % of positive control, neutral wells = 0; activation, % at 12.5 µM; hit rate 0.75% among 300,000; AID 588334;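 active = mean activation of at least 80% with every replicate also reaching 80%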;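 also: 0% = neutral control wells and 100% = parthenolide positive control wells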
HSF-1 act = increases HSF-1 driven luciferase reporter signal; NIH3T3-HGL HSF-1 luciferase reporter, MG132, 8 h; 100% = twice DMSO control signal; activation, % at 9 µM; AID 504408; hit rate 1.7% among 300,000;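 active = mean replicate activation of at least 50% with a set share of replicates each reaching 50%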;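 also: 0% = median of the neutral control wells and 100% = twice that signal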
HSF1 inh = HSF1 inhibition | activity change, negative = inhibition, % at 7.5 µM (by protocol) | hit rate 0.77% among 300,000 | NIH3T3-HGL HSE-luciferase, MG132-induced, luminescence 8 h; stronger effect = lower value;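 active = more than half of replicate wells show activity change below -50%, luminescence cut by over half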;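 also: luciferase reports HSF-1 transcriptional activity via heat shock element; 0% = median of DMSO wells and -100% = zero luminescence signal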
esBAF inh = SWI/SNF esBAF complex inhibition; reporter increase, % at 12.5 µM; hit rate 2% among 350,000; mouse ES cells, Bmi1-luciferase knock-in reporter, 24 h; 100% = twice the neutral-well signal; in the data active = activation above about 40%;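 also: 0% = median of the plate's neutral control wells and 100% = double that signal; a rise in the Bmi1 reporter signal indicates esBAF inhibition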
Wnt act = activates Wnt/beta-catenin signaling in a reporter cell assay. AID 743398. activator, plate reader. hit rate 1.2% among 300,000. activation, % at 9.35 µM; in the data active = activation above about 30%, passing the limit was not always enough;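 also: 0% = neutral control wells and 100% = positive control wells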
An asterisk follows results filed as active; ? = inconclusive; · = not tested or not shown.

SMILES | MITF TRPM1 HTS | HSF-1 act | HSF1 inh | esBAF inh | Wnt act
CCS(=O)(=O)N1CCCC(C(=O)NCCc2ccc(OC)c(OC)c2)C1 (configuration not stated) | 5 | -3 | -5 | -2 | ·
COc1ccc(NC(=O)Nc2cccc3c2O[C@@H](CN(C)C)[C@H](C)CN([C@H](C)CO)C3=O)cc1 | · | · | · | 3 | ·
CN1CCN(c2ccc(NC(=S)NC(=O)/C=C/c3ccco3)cc2)CC1 | 43 | 15 | 0 | 45* | 0
CCN(CC)c1ccc(NC(=O)c2cncc(Br)c2)cc1 | 58 | 4 | -1 | · | ·
COc1ccc(C2Nc3ccccc3C(=O)N2c2ccccc2)cc1CN1CCOCC1 (configuration not stated) | 10 | 11 | -2 | 25 | 2
CC(C)c1ccc(NC(=O)[C@@H]2CCC(=O)N2C2OC(=O)c3ccccc32)cc1 (some centres not stated) | 46 | 18 | 4 | 56* | 0
COc1cc(/C=C(\C#N)C(=O)NC2CCCCC2C)ccc1OS(=O)(=O)c1ccc(C)cc1 (configuration not stated) | -5 | 64* | 50 | · | ·
C[C@@H]1CCCCO[C@@H](CN(C)S(=O)(=O)c2cccs2)[C@@H](C)CN([C@H](C)CO)C(=O)c2cc(NC(=O)CCCCCC(=O)Nc3ccccc3N)ccc2O1 | · | · | · | -1 | ·
O=C(NCCc1ccccc1)c1ccccc1C(=O)NCCc1ccccc1 | · | 25 | 11 | 23 | 13
Cc1ccc(S(=O)(=O)Nc2cccc3c2O[C@H](CN(C)C)[C@@H](C)CN([C@@H](C)CO)C3=O)cc1 | · | · | · | -3 | ·
COC(=O)C1=C(C)N(CCCC(=O)O)C(=O)NC1c1ccc(C#N)cc1 (configuration not stated) | 6 | -74 | -66* | 6 | -11
Cc1cc2nn(-c3ccc(Cl)cc3)nc2cc1N | 23 | 30 | 13 | · | 33*
Cn1c(CCN2CCN(c3ccc(F)cc3)CC2)nc2cc(NC(=O)c3ccco3)ccc21 | -14 | 8 | 4 | 6 | -4
O=C(O)CN1C(=O)/C(=C/C=C/c2ccccc2)SC1=S | 4 | -21 | 1 | · | 49*
O=c1oc2ccccc2cc1-c1nc2ccccc2o1 | 46 | -2 | 0 | -2 | 35*
O=C(NC1=NCCS1)C1CC(=O)N(c2ccccc2)C1 (configuration not stated) | -15 | 0 | -4 | -3 | -1
O=C(OCC(=O)c1c[nH]c2ccccc12)C1=COCCO1 | 33 | 28 | 9 | 64* | 43*
COc1ccccc1-c1nc(-c2ccncc2)no1 | · | 12 | 21 | 5 | 61*
O=C(NN=C1CCCC1)c1ccc(Cl)cc1 | 0 | 26 | 10 | 0 | -2
CN1C(=O)c2cc(NS(=O)(=O)c3cccc(F)c3)ccc2OC[C@@H]2O[C@@H](CC(=O)O)CC[C@@H]21 | · | · | · | -7 | ·
CCCN(C)C[C@H]1OCCCC[C@@H](C)Oc2ccc(NS(=O)(=O)c3cn(C)cn3)cc2C(=O)N([C@@H](C)CO)C[C@H]1C | · | · | · | 0 | ·
N#C/C(=C/c1ccco1)c1nc2ccccc2s1 | 5 | 100* | 44 | · | 51*
O=C(CCN1C(=O)S/C(=C\C=C\c2ccccc2)C1=O)Nc1ccc(O)cc1 | 35 | 100* | 69 | 93* | 21
Cc1ccc(S(=O)(=O)N[C@@H]2CC[C@@H](CCNC(=O)C3CCCC3)O[C@@H]2CO)cc1 | · | · | · | -3 | ·
COc1cc2c(cc1NC(=O)c1ccc3c(c1)OCO3)oc1ccccc12 | 66 | 49 | 36 | 47* | 22
SMILES | MITF TRPM1 HTS | HSF-1 act | HSF1 inh | esBAF inh | Wnt act
CCCc1ccc(C(=O)O/N=C(\N)c2ccccn2)cc1 | -72 | -83 | -83* | -81 | -9
Cc1ccc(Cl)cc1NC(=O)C1COc2ccccc2O1 (configuration not stated) | · | -73 | -64* | 17 | 14
COC(=O)C1C(=O)C2=C(CC1C)NC(C)=C(C(=O)OCCOc1ccccc1)C2c1ccc(C)o1 (configuration not stated) | · | 4 | 3 | 0 | -1
C/C(=N\Nc1cccc(C(=O)O)c1)c1ccc(Cl)s1 | 68 | 0 | -2 | 73* | 16
O=C(Nc1ccc(-c2noc(CCc3ccccc3)n2)cc1)c1cccnc1 | 3 | 18 | 7 | 49* | ·
O=C(Nc1ccc(F)cc1)c1ccc2nsnc2c1 | 77 | 2 | 9 | ? | 39*
C/C(=N\Nc1cccc2cccnc12)c1ccc(N)cc1 | 16 | 28 | 13 | 64* | 2
COc1ccc(C(=O)/C=C/c2cccc(OCc3ccccc3)c2)cc1CSCC(=O)O | -12 | 23 | 13 | -6 | -1
O=C(Nc1ccc(F)cc1)N1C[C@H]2[C@@H](c3ccccc31)[C@@H](CO)N2C(=O)c1ccc(F)cc1 | · | · | · | 3 | ·
Nn1c(COc2ccc(Cl)cc2)nc2ccccc2c1=O | 99* | 86* | 40 | ? | 29
N/C(=N\OC(=O)c1cccc(Cl)c1)c1cccnc1 | 18 | 5 | 16 | 73* | ·
CO[C@H]1CN(C)C(=O)c2cc(NC(C)=O)ccc2OC[C@H](C)N(Cc2nccs2)C[C@@H]1C | · | · | · | -10 | ·
Cc1ccccc1SCc1noc(C(=O)NCC2CCCO2)c1C(=O)O (configuration not stated) | 7 | -2 | 1 | 10 | -7
Clc1ccc(C=NNc2ccccn2)c(Cl)c1 | 0 | · | · | 43* | 21
CC1=NN(c2ccc(C)cc2C)C(=O)C1C(c1ccccc1)C1C(=O)N(c2ccc(C)cc2C)N=C1C (configuration not stated) | -3 | 64* | 48 | -3 | ·
CC=Cc1ccc2n(c1=O)C[C@@H]1[C@@H](CO)[C@H](C(=O)NCC)[C@H]2N1C(=O)Nc1cc(F)ccc1F (mixture of isomers) | · | · | · | 1 | ·
CCN1CCSc2ccc(C(=O)NCc3cccc(Br)c3)cc21 | 3 | 121* | 78 | -4 | -4
COc1ccc(O)c(-c2cc(-c3ccccc3Cl)[nH]n2)c1 | · | -9 | -6 | 74* | 13
O=C(NNC(=O)c1ccc2ccccc2c1O)NC1CCCCC1 | -5 | 2 | -5 | 0 | 2
Cn1cnc2c1c(=O)n(Cc1cccc(Br)c1)c(=O)n2C | · | 16 | 11 | 4 | 2
CC(=O)Nc1ccc2ccccc2c1 | 24 | 18 | 8 | 25 | ·
C[C@H](CO)N1C[C@H](C)[C@@H](CN(C)Cc2ccc(C(=O)O)cc2)OCCCC[C@H](C)Oc2ccc(NC(=O)Nc3ccccc3)cc2C1=O | · | · | · | -11 | ·
Cc1ccnc(N(C(=O)c2cccs2)C(=O)c2cccs2)c1 | 30 | 26 | 14 | 8 | ?
CCOc1ccc(C(=S)N2CCCC2)cc1OC | -1 | -19 | 0 | · | -2
COc1cc(OC)cc(C(=O)NC(=S)NCc2ccco2)c1 | 7 | 121* | 67 | · | -1
CSc1nc2ccc(NC(=O)c3ccc(F)c(F)c3)cc2s1 | 70 | ? | 9 | · | 51*
CCCNC(=O)N(C)C[C@H]1Oc2cc(C3=CCCC3)ccc2S(=O)(=O)N([C@@H](C)CO)C[C@H]1C | · | · | · | -8 | ·
CC(C)(C)n1cnc2cc(NCc3cccs3)ccc21 | 63 | 22 | 6 | 52* | 5
CCOC(=O)c1cnc(SCC(=O)c2ccc(C)cc2)nc1N | 1 | 14 | 8 | 1 | 1
